The whole screen tested about 64,000 compounds, of which about 55 (0.09%) were called active. How the calls were made is not given here. These entries were drawn from the full list.
These compounds were tested against Alkaline phosphatase, tissue-nonspecific isozyme (Homo sapiens) (UniProt P05186) (assay: inhibition of tissue-nonspecific alkaline phosphatase – biochemical, luminescent (AID 518;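 further: plate controls were vehicle for no effect and reference inhibitor for full effect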)). Conditions: purified TNAP enzyme, luminescent substrate readout; at 20 µM; hits give high values.
Sequence of Alkaline phosphatase, tissue-nonspecific isozyme (Homo sapiens) (P05186 whole entry, looked up): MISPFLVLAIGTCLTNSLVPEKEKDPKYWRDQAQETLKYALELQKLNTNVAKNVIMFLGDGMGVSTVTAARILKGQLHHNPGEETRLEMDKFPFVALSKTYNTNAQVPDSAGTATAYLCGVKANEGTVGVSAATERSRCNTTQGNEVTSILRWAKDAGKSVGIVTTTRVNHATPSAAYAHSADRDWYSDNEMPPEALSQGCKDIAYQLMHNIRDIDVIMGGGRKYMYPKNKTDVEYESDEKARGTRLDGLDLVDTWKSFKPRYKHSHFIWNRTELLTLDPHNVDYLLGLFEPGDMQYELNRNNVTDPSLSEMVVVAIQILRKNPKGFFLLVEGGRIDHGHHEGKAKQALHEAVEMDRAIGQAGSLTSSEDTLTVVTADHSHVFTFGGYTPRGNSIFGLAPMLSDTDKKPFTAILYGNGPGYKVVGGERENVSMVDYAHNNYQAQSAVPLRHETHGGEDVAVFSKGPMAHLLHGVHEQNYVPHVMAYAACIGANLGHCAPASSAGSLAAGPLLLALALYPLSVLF

inhibition, inactive:
COCc1[nH]nc2c1C(c1ccc(OC)c(OC)c1)C(C#N)=C(N)O2 (stereo unspecified) 7.1%, COCc1[nH]nc2c1C(c1ccc(OC)cc1)C(C#N)=C(N)O2 (stereo unspecified) 16.1%, COc1ccccc1C1C2C(=O)N(c3ccccc3)C(=O)C2ON1c1ccccc1 (stereo unspecified) -0.2%, O=c1[nH]c(-c2ccccc2O)nc2c1CCCC2 8.8%, Cc1ccc(NC(=O)c2cc(-c3ccco3)on2)cc1 8.1%, O=C(CN1CCC(n2nnc3cc(F)ccc32)CC1)Nc1ccccc1N1CCOCC1 6.7%, COc1ccc(S(=O)(=O)Nc2cc(Cl)ccc2OC)cc1 14.2%, O=c1cc(-c2ccccc2)nc2nc(COc3ccccc3)[nH]n12 1.9%, O=C(NCc1ccccc1)c1cc(=O)nc2sc(-c3ccccc3)nn12 9.8%, CCn1c(CNC(=O)c2cccs2)nnc1SCC(=O)NCCc1ccccc1 14%, C=CCN1C(=O)CS/C1=N/c1nccs1 8.1%, O=C1c2ccccc2C(=O)N1c1n[nH]c(CCc2ccccc2)n1 22.8%, O=C1C2C3C=CC(C3)C2C(=O)N1c1n[nH]c(CCc2ccccc2)n1 (stereo unspecified) 36.8%, Cc1ccc(NC(=O)Cn2cnc3c(=O)n(C)c(=O)n(C)c32)c(C)c1 3.9%, CN(C)c1[nH]c(=O)c(C#N)c2c1CCN2Cc1ccccc1 11.1%, CCOc1ccc(C2C(C#N)=C(N)Oc3nc[nH]c(=O)c32)cc1OC (stereo unspecified) 4.4%, O=C(CC(Nc1ccccc1)C(=O)O)c1ccccc1 (stereo unspecified) 15.2%, CCOc1ccc(OCC)c(NS(=O)(=O)c2ccc3c(c2)n(C)c(=O)c(=O)n3C)c1 0.5%, CCOc1ccc(CC(=O)Nc2c(C(N)=O)oc3ccccc23)cc1OCC 5.9%, CCN(CC)C(=O)c1c[nH]c2ccc(S(=O)(=O)Nc3cc(C)cc(C)c3)cc2c1=O 5.8%, CS(=O)(=O)N(CC(=O)NC1CCCCC1)c1cccc(Cl)c1 6.8%, COc1cccc(C(=O)Nc2ccccc2N2CCCC2)c1 9.9%, O=C(Cn1cc2c(n1)CCCCC2)NCc1ccccc1 9.1%, Cc1ccc(NC2CC(=O)N(c3ccc(N4CCCCC4)cc3)C2=O)cc1 (stereo unspecified) 6.6%, COc1ccc(CC(=O)Nc2cccc(-c3nnc(-c4ccccc4)o3)c2)cc1OC 6.4%, O=C(Nc1ccccc1)NC1(C(=O)NCc2ccc3c(c2)OCO3)CCCCC1 -0.2%, COc1cc(C2c3c(oc4c(C)cc(C)cc4c3=O)C(=O)N2Cc2cccnc2)cc(OC)c1OC (stereo unspecified) 4.1%, Cc1ccc(-c2nc(CS(=O)CC(=O)NCc3ccccn3)c(C)o2)cc1 (stereo unspecified) -7.5%, CN(C)/C=N/c1nc2ccc3c(c2s1)CCCC3 12.3%, COc1ccc(N2CCN(CC(=O)Nc3cc4c(cc3C(C)=O)OCO4)CC2)cc1 3.8%, CSc1ccccc1C(=O)NCc1ccc2c(c1)OCO2 7.3%, O=C(Nc1ccccc1)N(C1=NCCCCS1)c1ccccc1 8.3%, C=C(C)Cn1c(SCC(=O)O)nnc1-c1ccc(C(C)(C)C)cc1 10.6%, Nc1c(S(=O)(=O)c2cccc(Cl)c2)c2nc3ccccc3nc2n1/N=C/c1ccc(O)c(O)c1 11.3%, CSC1=C(C#N)C(c2cccs2)CC(=O)N1C (stereo unspecified) 10.5%, Cc1ccc(N(CC(=O)N2CCN(c3ccc(F)cc3)CC2)S(=O)(=O)c2c(C)nn(C)c2C)cc1 8.6%, O=C(c1ccc(Cl)cc1)N1CCC(c2nc(-c3cccs3)no2)CC1 13.1%, CCC(CC)C(=O)NCCNC(=O)C(CC)CC 10.5%, Cc1ccc(OCC(=O)N2CCN(C(=O)CCC3CCCC3)CC2)cc1 6.3%, Cc1cc2c(c(=O)n1CCN(C)C)C(c1ccccc1Br)C(C#N)=C(N)O2 (stereo unspecified) 9.3%, COCCNC(=O)Nc1ccc2c(c1)N(C)C(=O)CS2 1.5%, O=C(c1cc2ccccn2n1)N1CCN(Cc2ccccc2)CC1 2.9%, Cc1onc(-c2ccccc2Cl)c1C(=O)Nc1ccc(-c2cn3cccnc3n2)cc1 4.9%, CCOC(=O)CN1CC23C=CC(O2)C(C(=O)O)C3C1=O (stereo unspecified) 5.4%, O=C(CSc1nnc(-c2cccnc2)n1-c1ccccc1)Nc1ccccn1 2.6%, COc1ccc(OC)c(S(=O)(=O)NC2CCN(Cc3ccccc3)CC2)c1 6.7%, CC(C)(C)n1ncc2c(=O)n(CC(=O)N3CCCc4ccccc43)cnc21 4%, COc1ccc(-c2nnc(SCC(=O)N3CCOCC3)o2)cc1 3.7%, Cc1nn(Cc2ccccc2)c(C)c1CCC(=O)O 7.6%, N#Cc1ccccc1NC(=O)c1ccccc1OCC(=O)NCc1ccco1 7%, COC(=O)c1ccc(NC(=O)COc2ccc(S(=O)(=O)NC(C)C)cc2)cc1 -1.4%, O=C1CC(c2ccco2)Cc2nc(N3CCN(Cc4ccc5c(c4)OCO5)CC3)ncc21 (stereo unspecified) 10.2%, Cc1noc(C)c1S(=O)(=O)N1CCC(C(=O)N(C)Cc2ccccc2)CC1 -0.3%, CN(Cc1ccccc1)Cc1c(F)cccc1F 5.6%, CN1C(=O)CS(=O)c2ccc(C(=O)NC3CC3)cc21 (stereo unspecified) 10%, CCc1c(C)nc2ncnn2c1N1CCC(C(=O)NCc2cccc(OC)c2)CC1 13%, Cc1ccc(NC(=O)C2CCCN2S(=O)(=O)c2ccc3c(c2)CCC(=O)N3)cc1Cl (stereo unspecified) 9%, N#Cc1cc(Sc2ccccn2)c(Sc2ccccn2)cc1C#N 10.6%, CC(=O)Nc1nc2ccccc2n1CCOc1ccccc1 4.8%, O=C(C1CCCN(S(=O)(=O)c2cccc3cccnc23)C1)N1CCN(c2ccc(F)cc2)CC1 (stereo unspecified) 14.6%, O=c1c2ccccc2nc(SCc2nnc(-c3ccccc3)o2)n1-c1ccccc1 3.6%, O=C(O)c1ccc(S(=O)(=O)c2ccccc2)cc1 8.6%, CC(=O)C(Sc1nc(-c2ccco2)nc2c1c(=O)n(C)c(=O)n2C)C(=O)N(C)C (stereo unspecified) 6%, COc1cccc(N2CCN(C3CC(=O)N(c4ccc(F)c(Cl)c4)C3=O)CC2)c1 (stereo unspecified) 7.6%, O=C(c1ccc(-c2ccccc2)cc1)N1CCN(c2nc3ccccc3o2)CC1 -3.8%, COc1cc(/C=N/n2cnnc2)ccc1OCCOc1ccccc1 2.9%, COc1ccc(OCc2nc(C#N)c(N3CCN(c4ccc(OC)cc4)CC3)o2)cc1 16.1%, O=S(=O)(NCCc1cn2ccccc2n1)c1cccs1 1.2%, CC(=O)N1CCC(N(C(=O)Nc2ccc(C)c(C)c2)C2CCCC2)CC1 6.3%, CC1Cc2ccccc2N1C(=O)C1CCCN(S(=O)(=O)c2cccc3nsnc23)C1 (stereo unspecified) 15.5%, O=C(CSCc1ccccc1)N1CCN(c2ccc(F)cc2)CC1 5.6%, CSc1nc2c(c(=O)[nH]c(=O)n2C)n1C/C=C(\C)Cl 11.8%, O=C(Cn1ncc2c1-c1ccccc1OC2)N1CCN(c2ccccn2)CC1 16.3%, Cn1c(SCC(=O)N2CCOCC2)nnc1-c1ccccc1 3.9%, CCOc1cccc(-c2nnc3sc(-c4cc(OC)c(OC)cc4OC)nn23)c1 8.9%, CC(NC(=O)C(c1ccccc1)c1ccccc1)C(=O)O (stereo unspecified) 10%, CN(CC(=O)NCCC1=CCCCC1)S(=O)(=O)c1ccc2c(c1)CCC(=O)N2 6.5%, Cc1csc(NC(=O)CSc2nnc(-c3ccncc3)o2)n1 13.3%, Cc1ccc(-c2nc(CS(=O)(=O)CC(=O)N3CC(C)CC(C)C3)c(C)o2)cc1 (stereo unspecified) 2.5%, CCC1(c2ccc(F)cc2)NC(=O)N(CC(=O)c2ccc[nH]2)C1=O (stereo unspecified) 11.1%, Cc1ccc(-n2c(SCC(N)=O)nnc2-c2ccccn2)cc1 5.9%, Cc1nc(CN2CCN(C(=O)c3ccc(Br)cc3)CC2)cs1 8.9%, CC1(C)CC(=O)C2=C(C1)N(CC1CCCO1)C(=O)NC2(C(F)(F)F)C(F)(F)F (stereo unspecified) 7.8%, COc1cc(/C=N/n2cnnc2)ccc1OCC(=O)N1CCOCC1 9.7%, Cc1cc(C(=O)CSc2nncs2)c(C)n1-c1c(C)n(C)n(-c2ccccc2)c1=O 6.8%, COc1ccc(NC(=O)CSc2nnc(Cc3cccn3C)n2CCc2ccccc2)cc1OC 21.5%, Cc1oc(CC(C)C)cc1C(=O)Nc1ccc(C(=O)O)cc1 -1.6%, C=CCn1c(COc2ccccc2)nnc1SCc1ccc(C#N)cc1 5%, O=C1C2CCCN2C(c2ccccc2)N1c1cccc(Cl)c1 (stereo unspecified) 2.8%, COc1ccc(-c2ccc(-c3noc(-c4ccccc4C)n3)c(OC)n2)cc1 6.5%, CCCCn1c(Cl)nc2c1c(=O)n(C)c(=O)n2C 13.4%, CCOc1ccc(S(=O)(=O)Nc2nc3ccccc3nc2N2CCN(C)CC2)cc1 0.5%, O=C(c1cccnc1)N1CCN(C(=O)c2cccs2)CC1 4.7%, Cc1ccc(CC(=O)Nc2cccc(C)n2)cc1 6%, C=CCOC(=O)CCCC(=O)NC1CCCCC1 3.4%, CCOC(=O)C1Cc2cc3c(cc2C1=O)CC(C(=O)OCC)C3=O (stereo unspecified) 8.4%

From PubChem BioAssay AID518 (Sanford-Burnham Center for Chemical Genomics, 2006)
